# Hits are enriched below; roughly 1.8% of the tested compounds scored in any of these assays.
# BaF3 parental = parental Ba/F3 viability inhibition as JAK2V617F counter-screen. inhibition, % at 5.6 µM. actives 1.1% (n = 220,000). CellTiter-Glo ATP luminescence;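 active = inhibition above a per-campaign cutoff, the mean inhibition of all tested compounds plus 3 SD, cut at about 27% in these data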;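 also: 0% = DMSO wells and 100% = JAK Inhibitor I control wells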
# KLF5 inh = kruppel-like factor 5 inhibition; DLD-1 KLF5 promoter-luciferase reporter, luminescence; inhibition, % at 5 µM; actives 0.23% (n = 290,000); AID 1700;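 active = inhibition above a per-plate limit of that plate's mean compound inhibition plus 3 SD, cut at about 60% in these data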;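 also: 0% = DMSO wells and 100% = LY294002 at 200 µM; higher means less KLF5 promoter-driven luciferase light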
# IEC-6 cytotox = counter-screen for KLF5 inhibitors: cytotoxicity in IEC-6 cells; IEC-6 cytotoxicity, luminescence viability; inhibition, % at 5 µM; actives 0.78% (n = 290,000);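 also: 0% = plate median of test compound wells and 100% = cytotoxic reference compound wells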
# Ba/F3 V617F tox = loss of viability in JAK2V617F-driven Ba/F3 cells | Ba/F3 EpoR-JAK2V617F viability, ATP luminescence | inhibition, % at 5.6 µM | actives 1.1% (n = 220,000);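 active = inhibition above the campaign mean plus 3 SD over all tested compounds, cut at about 24% in these data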;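 also: cytokine-independent growth of Ba/F3 cells driven by EpoR plus mutant JAK2; 0% = DMSO-treated cells and 100% = JAK inhibitor I control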
# APP 5UTR inh = APP translation inhibition | SH-SY5Y APP 5'UTR-luciferase reporter, luminescence | inhibition, % at 2 µM | actives 0.82% (n = 190,000) | AID 1285;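 active = inhibition above a set limit, derived from the sample mean plus 3 SD, cut at about 45% in these data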
# IEC-6 cytotox cf = IEC-6 cytotoxicity, confirmation assay. shares compounds with IEC-6 cytotox. IEC-6 rat intestinal epithelial viability, luminescence. inhibition, % at 5 µM. actives 63% (n = 1,900). AID 1907;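 also: 0% = vehicle and 100% = reference cytotoxic drug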
# An asterisk follows results filed as active; . = not tested or not shown. Rule as the data show it, unless noted: active = inhibition above about 22%; inactive = the rest.
SMILES,BaF3 parental,KLF5 inh,IEC-6 cytotox,Ba/F3 V617F tox,APP 5UTR inh,IEC-6 cytotox cf
CC(C)OC(=O)c1ccc2nc3ccccc3nc2c1,.,-150.0,24.2*,.,.,19.9
COc1c([N+](=O)[O-])cc(C(=O)NNC(=O)c2ccc(C)cc2)cc1[N+](=O)[O-],.,3.1,-0.3,.,.,.
COc1ccc(C(=O)N/N=C/c2sc3ccccc3c2O)cc1,7.4,-12.5,27.0*,0.7,50.9*,12.3
CC1Cc2nc(SCC(=O)NCC3CCCO3)n(C)c(=O)c2S1 (stereo unspecified),.,-38.1,2.7,.,.,.
CC(=O)c1ccc(Nc2c3c(nc4ccccc24)CCCC3)cc1,-3.6,-9.7,24.6*,2.2,.,20.4
Cc1cc(NC(=O)c2ccc([N+](=O)[O-])o2)ccc1NC(=O)c1ccco1,78.3*,9.8,86.7*,83.0*,79.0*,25.3*
COc1cccc(CNC(=O)C(CC(C)C)NC(=O)c2ccccc2C)c1 (stereo unspecified),.,-5.7,6.8,.,.,.
Cc1cccc(OCC(=O)NCC(=O)N/N=C/c2cc(Br)cc(Br)c2O)c1,.,34.9,29.6*,.,.,17.7
COc1ccc(CC(=O)N2N=C(c3ccncc3)CC2(O)C(F)(F)F)cc1 (stereo unspecified),24.8,28.0,24.5*,4.8,2.1,29.9*
c1ccc(Nc2ncnc3sccc23)cc1,.,-24.6,10.1,.,.,.
Cc1ccc(-c2cc(=O)c3ccccc3[nH]2)cc1,8.3,-13.4,10.9,2.0,-14.2,.
COc1ccc(OC)c(-c2csc(NC(=O)c3ccc(F)cc3)n2)c1,.,18.9,34.3*,.,.,16.0
O=C(CN1CCN(C(=O)c2c(F)cccc2F)CC1)Nc1ccccc1C(F)(F)F,.,-15.7,2.0,.,.,.
COC(=O)N/N=C/c1cc(Br)ccc1O,9.8,-20.6,1.7,3.3,2.2,.
CSc1ccc(/C=N/n2c(COc3ccccc3)n[nH]c2=S)cc1,.,-40.8,-4.6,.,.,.
C=CCn1cc(C(=O)NCCOC)c(=O)c2cc(S(=O)(=O)N3CCCCCC3)ccc21,.,-16.3,24.1*,.,.,18.5
Cc1cccc2c1N(CCOc1ccccc1Cl)C(=O)C2=O,10.7,-7.9,50.4*,18.9,7.7,21.4
CCOC(=O)Nc1cc(=O)c2ccccc2o1,59.7*,35.1,44.0*,69.3*,-10.8,22.9*
COC(=O)c1sccc1NC(=O)c1ccc(C(C)C)cc1,.,8.2,6.7,.,.,.
COc1cc(C2Nc3cccc4cccc(c34)N2)ccc1O,.,-36.2,-5.8,.,.,.
Cc1nnc(N/N=C/c2cccc(OCc3ccc(Cl)c(Cl)c3)c2)n1N,6.2,-137.2,98.5*,5.4,-36.2,3.9
O=C(OCCN1CCCCC1)c1ccccc1Cl,3.8,4.5,7.5,-1.6,7.4,.
Cc1cc(C2=NNC(=NC3CCCCC3)SC2)c(C)n1-c1c(C)n(C)n(-c2ccccc2)c1=O,-0.6,-4.0,-3.9,-1.5,-6.2,.
Cc1cccc(Cc2cnc(NC(=O)c3ccc(C)o3)s2)c1,75.8*,-99.2,59.4*,71.0*,-76.5,39.5*
Cc1cc(C)n(-c2nc3ccccc3c(=O)n2OCC(=O)OCc2ccccc2)n1,3.7,7.8,57.6*,-0.6,51.4*,30.2*
SMILES,BaF3 parental,KLF5 inh,IEC-6 cytotox,Ba/F3 V617F tox,APP 5UTR inh,IEC-6 cytotox cf
Cc1nn(CCCC(=O)NCCc2ccc(Cl)cc2)c(=O)c2nn(-c3ccccc3)c(C)c12,.,-19.3,-8.6,.,.,.
CCOC(=O)c1ccc(N2CCOCC2)c(NC(=O)c2c(-c3ccccc3)noc2C)c1,54.4*,50.2,60.6*,74.5*,.,49.7*
CCCCCCCCn1c2c(c(=N)c3ccccc31)CCC2,81.7*,54.8,39.6*,99.4*,-9.7,37.2*
Cn1c(=O)c([N+](=O)[O-])c(Cl)c2ccccc21,6.8,15.0,48.0*,2.7,57.4*,64.3*
CCCC(=O)N1CCN(c2ccc(NC(=O)c3ccc([N+](=O)[O-])o3)cc2)CC1,45.0*,-5.4,90.5*,90.2*,70.1*,44.8*
O=C1CC(c2ccccc2)CC(O)=C1C=NCc1ccccc1Cl (stereo unspecified),28.7*,51.3,30.6*,42.9*,61.1*,29.8*
NCCNc1ccc(C(=O)N2c3ccccc3Sc3ccccc32)cc1[N+](=O)[O-],.,19.2,35.3*,.,.,23.8*
Cc1cccc(Nc2nc(-c3ccncc3)cs2)c1,21.2,-41.9,64.6*,-3.4,-50.5,74.6*
CC(=O)/C(C#N)=C1\NC(=O)C(Cc2ccccc2)S1 (stereo unspecified),1.6,9.6,75.9*,-0.7,5.3,51.4*
CC(C)c1ccccc1NC(=O)c1ccc2ncsc2c1,.,6.4,-3.6,.,.,.
O=C(Nc1ccccc1)Nc1ccc(-n2ccc(C(F)(F)F)n2)cc1,63.0*,-138.3,22.1*,57.7*,.,23.2*
COc1ccc(-c2nn(-c3ccccc3)cc2/C=C/C(=O)N2CCOCC2)cc1OC,3.3,18.8,0.2,3.5,-8.0,.
O=C(O)c1ccc(N/N=C/C=C/c2ccccc2[N+](=O)[O-])cc1,-0.6,-135.0,23.7*,3.7,-112.9,38.6*
Cc1cccc(NC(=S)/N=C(\N)Nc2nc(C)c3cc(C)ccc3n2)c1,25.4,-19.2,-0.2,16.9,-21.7,.
COc1ccc(CN(C(=O)c2ccc(C)cc2)C2CCS(=O)(=O)C2)cc1 (stereo unspecified),.,3.3,2.4,.,.,.
C/C(=N/NC(=O)c1ccc2c(c1)OCO2)c1ccc(Br)s1,-2.0,-18.3,-0.8,-0.8,-81.5,.
Cc1ccc(S(=O)(=O)NCc2ccccn2)c(C)c1C,.,-2.7,0.8,.,.,.
CCC1CCCCN1C(=O)Cn1c(=O)n(CCCC(=O)NCc2ccco2)c(=O)c2sccc21 (stereo unspecified),.,-9.8,4.6,.,.,.
CC(=O)Nc1ccc2c(c1)CCCC2=O,5.1,-4.5,2.2,-0.9,.,.
CC(C)C[C@H](N)c1nnc(SCC(=O)Nc2ccc(Br)cc2)o1,.,-9.8,2.2,.,.,.
Clc1ccccc1OCc1nnc(-c2ccccc2Br)o1,5.8,-119.5,0.7,1.9,-95.3,.
COc1cc2nc(=S)n3[nH]c(CCn4nc(C)cc4C)nc3c2cc1OC,7.5,10.1,53.3*,3.6,15.8,8.4
Nc1nc(Cl)nc2c1ncn2[C@H]1C[C@H](O)[C@@H](CO)O1,95.0*,18.6,89.5*,101.4*,75.7*,67.8*
CC(=O)c1c(C)cc(C)c(CSc2nc(C)cc(=O)[nH]2)c1C,3.4,-19.1,29.9*,6.7,-38.3,20.0
Nc1cc2nn(-c3ccccc3)nc2cc1Cl,0.5,-92.1,101.5*,-1.1,-198.6,45.8*
Cc1nn(Cc2noc(C(=O)NC3CCC(C)CC3)n2)c(C)c1Br (stereo unspecified),.,-16.0,35.2*,.,.,23.8*
COc1ccc(/C(C)=N/NC(=S)NCCc2ccccc2)c(O)c1,.,-1.7,40.3*,.,.,2.0
Cc1ccccc1-n1nc2c(c1NC(=O)C(C)(C)C)CS(=O)(=O)C2,.,-18.4,1.0,.,.,.
CCCCNC(=O)c1cn(CC)c2ccc(S(=O)(=O)N3CCCCCC3)cc2c1=O,.,-13.6,18.4,.,.,.
O=C(Nc1ccc(Cl)cn1)c1ccccc1[N+](=O)[O-],5.3,-13.8,7.4,2.0,-18.5,.
